A selection: hits, their analogues and other compounds. The true share with any hit is near 2.4%.
ANO1 block: mouse TMEM16A channel inhibition, primary screen; Q8BHY3; HEK293 TMEM16A/YFP iodide influx fluorescence, ionomycin; normalized B-score (activity score, 25-100; higher = stronger inhibition) at 10 µM; 310,000 tested, 1.2% active; AID 588511;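 active means ratio plate-corrected score three or more library SD toward inhibition, starting fluorescence score within five deviations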;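 further: score derived from kinetic fluorescence span divided by baseline fluorescence per well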
ANO1 activ: activators or potentiators of mouse TMEM16A chloride channel | 340,000 tested, 0.3% active | HEK293 TMEM16A/YFP-H148Q/I152L, iodide quench fluorescence; active compounds read low | AID 623877 | B-score at 10 µM;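 active means fluorescence-ratio B-score plate-corrected deviation score at least 3 library SD below zero, with starting fluorescence score within 5 deviations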;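 further: channel opened by trigger with iodide after compound preincubation; score built on the fluorescence ratio of max minus min over baseline; more negative score means more quench and so TMEM16A activation or potentiation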
CHT block: human CHT choline transport inhibition | Q9GZV3 | CHT-expressing cells, membrane potential dye, choline response; active compounds read low | B-score at 10 µM | 310,000 tested, 0.86% active;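 active means B-score over 3 SD under the library average, and starting fluorescence ratio not unusually high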;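 further: choline stimulus applied at its EC90 after an EC20 pre-addition; B-score computed on integrated fluorescence ratio after choline addition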
Target sequence (Q9GZV3 whole entry, looked up): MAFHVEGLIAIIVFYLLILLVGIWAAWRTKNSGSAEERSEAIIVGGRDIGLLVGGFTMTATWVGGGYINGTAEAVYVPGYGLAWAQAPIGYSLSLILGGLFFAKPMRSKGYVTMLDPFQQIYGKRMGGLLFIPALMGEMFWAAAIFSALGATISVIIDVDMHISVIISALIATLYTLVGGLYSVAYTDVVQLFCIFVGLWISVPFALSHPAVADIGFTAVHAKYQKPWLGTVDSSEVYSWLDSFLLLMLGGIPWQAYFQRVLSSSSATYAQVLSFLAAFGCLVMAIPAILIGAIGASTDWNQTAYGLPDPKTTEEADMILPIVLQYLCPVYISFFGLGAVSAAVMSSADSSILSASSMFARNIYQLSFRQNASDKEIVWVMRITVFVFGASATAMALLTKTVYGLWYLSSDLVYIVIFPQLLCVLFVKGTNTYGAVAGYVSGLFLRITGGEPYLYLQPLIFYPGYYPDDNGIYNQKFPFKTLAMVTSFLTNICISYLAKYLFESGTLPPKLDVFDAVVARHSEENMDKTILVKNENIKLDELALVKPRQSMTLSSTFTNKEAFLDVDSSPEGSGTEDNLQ
CHT PAM: human CHT allosteric activation; Q9GZV3; CHT-expressing cells, membrane potential dye, choline EC20; active compounds read high; LV-AA mutant CHT in HEK293 cells; B-score at 10 µM; 310,000 tested, 0.49% active; AID 488977;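 active means initial fluorescence not abnormally high and integrated response B-score, plate-corrected, over 3 SD above library mean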
Of the large screens only hits and unclear results are named; the others gave an inactive call.

Clc1ccc(-c2noc(CSc3nnc(-c4ccncc4)n3-c3ccccc3)n2)cc1	ANO1 block 100
Clc1ccc(-c2nnc(SCc3nc(-c4ccccc4)no3)o2)cc1	ANO1 activ -4.7
O=C(NCCN1CCOCC1)c1c(Cl)cccc1Cl	none
N#Cc1c(NC(=O)CCN2C(=O)c3ccccc3C2=O)oc(-c2ccccc2)c1-c1ccccc1	CHT block -5.9
CC(C)CC(=O)NC(=S)Nc1ccc(N2CCOCC2)cc1	none
C[C@H](NC(=O)[C@H](Cc1ccccc1)n1c(=O)[nH]c2ccccc2c1=O)C(=O)N1CCC(C(=O)O)CC1	none
CC(C)OC(=O)c1ccc(COC(=O)c2cccc(-c3nnc(-c4ccccc4)o3)c2)cc1	none
Cc1nc(N2CCN(C(=O)COc3ccccc3)CC2)c2c(C)c(C)sc2n1	ANO1 block 100, CHT block -7.53
Cc1ccc(S(=O)(=O)N2[C@@H](c3ccccc3F)C(C(=O)O)=CC[C@H]2c2ccc(C(C)C)cc2)cc1	ANO1 block 100
O=C1N(Cc2cccc(Cl)c2)C[C@@H]2C[C@@H](c3c[nH]c4ccccc34)N3CCC[C@@]123	ANO1 activ -4.64
COc1ccc(/C=C/C(=O)NCCn2c(C)cc3ccccc32)cc1OC	none
C#CCOCCOCCOCCNc1nc(N2CCN(C(=O)CCCCCCCCCCNC(=O)[C@H]([C@@H](C)CC)n3cc(CCCCCN)nn3)CC2)nc(N2CCN(C(=O)CCCCCCCCCCNC(=O)[C@H]([C@@H](C)CC)n3cc(CCCCN=C(N)N)nn3)CC2)n1	ANO1 activ -27.6
Cc1ccc(-n2c(-c3ccc(Br)cc3)c[n+]3c2CCc2ccc4cccnc4c2-3)cc1	ANO1 block 100
COc1cc(/C=C2/C(=O)NN(c3ccc(F)cc3)C2=O)cc(Cl)c1O	CHT block -4.95
CCN(CC)S(=O)(=O)c1ccc(C(=O)OCn2nnc3ccccc3c2=O)cc1	ANO1 block 25
CC1=NNC(=O)/C1=C\c1cn(-c2ccccc2)nc1-c1ccc(F)cc1	ANO1 activ -6.19 (no result: ANO1 block, CHT block, CHT PAM)
O=C1CCN(Cc2ccccc2)C=C1c1ccc2ccccc2c1	none (no result: ANO1 block, CHT block, CHT PAM)
Cc1cccc(C)c1OCC(O)CN1CCC(CN2C(=O)c3cccc4cccc(c34)C2=O)CC1 (stereo not given)	CHT block -6.3
CCOC(=O)c1c(CC(C)C)csc1NC(=O)C(C)C	ANO1 block 25
CC(=O)COc1ncnc2c(Cl)cc(Cl)cc12	none
O=C(N/N=C/c1cn(Cc2ccccc2)c2ccccc12)c1cc(O)cc(O)c1	none
Cc1cccc(C)c1NC(=O)C(C)N (stereo not given)	none (no result: ANO1 activ)
Cn1c(Cc2ccccc2)nnc1SCC(=O)NC1CCCCC1	none
OCCNc1nc2ccccc2n1CCN1CCCCC1	none
COCC1CCN(C(=O)c2cc(COc3cccc4cnccc34)on2)CC1	none
Cc1oc2ccc(OS(C)(=O)=O)cc2c1C(=O)OC(C)C	none
CC[n+]1c(C)sc2sc3ccccc3c21	CHT PAM 13 (no result: ANO1 activ)
CN1/C(=C\C(=O)COC(=O)Cn2nnc(-c3ccccc3)n2)C(C)(C)c2ccccc21	ANO1 block 25
O=[N+]([O-])c1ccc(CS(=O)(=O)N2CCN(c3ccccc3)CC2)cc1	none
O=C(C=Cc1ccccc1)c1cccs1	none (no result: ANO1 block, CHT block, CHT PAM)
COc1cc(/C=C2/C(=O)NN(c3ccc(Cl)c(Cl)c3)C2=O)cc([N+](=O)[O-])c1O	none
NC(=O)C1(N2CCCCC2)CCN(C(=O)Nc2ccccc2C(F)(F)F)CC1	ANO1 block 100 (no result: ANO1 activ)
O=C(N/N=C/c1cn(-c2ccccc2)nc1-c1cc2ccccc2o1)c1ccncc1	ANO1 block 25
CN(CC(=O)NCc1ccccc1Cl)CC(=O)Nc1cccc(F)c1	none
Cc1ccc(C)c(N(C(=O)Cn2nnc3ccccc32)C(C(=O)NC(C)(C)C)c2ccsc2)c1 (stereo not given)	none
CCOc1ccccc1NC(=S)N(CCOC)C1CCN(C(C)=O)CC1	none
CCn1c(COc2ccc(Cl)cc2)nnc1SCc1nc2ccccc2[nH]1	none
Fc1ccc(COc2ccccc2C(=S)N2CCCC2)cc1	none
Cc1ccnc2c1ccc1cccnc12	none (no result: ANO1 block, CHT block, CHT PAM)
CCC(C(=O)Nc1cccc(C(F)(F)F)c1)c1ccccc1 (stereo not given)	ANO1 activ -6.63
Cc1cn(C2CCCCO2)c(=O)nc1NO (stereo not given)	none (no result: ANO1 block, CHT block, CHT PAM)
CCc1ccc(CC2S/C(=C(\C#N)C(C)=O)NC2=O)cc1 (stereo not given)	ANO1 block 100
Cc1ccc(C(=O)Nc2ccc(Br)c(C(F)(F)F)c2)cc1	ANO1 block 100
Cc1occc1-c1nnc(SCC(=O)N2CCCCC2)o1	none
CCCSc1nc(N)c2c3c(sc2n1)CN(C)CC3	CHT PAM 7.23
CCN1CCN(CCn2c(=S)[nH]c3ccccc3c2=O)CC1	none (no result: ANO1 activ)
CN(NS(=O)(=O)c1ccc(Cl)cc1)c1nc(C(F)(F)F)nc2ccccc12	ANO1 block 100
CCC(NC(=O)Nc1nnc(C(F)(F)F)s1)(C(F)(F)F)C(F)(F)F	ANO1 block 100
CCC1(CC)Cc2ccccc2C(N)=C1C#N	ANO1 activ -53.1
Clc1ccc(CONc2ncnc3nonc23)c(Cl)c1	ANO1 block 100
CCOC(=O)c1sc(NC(=O)c2cc(-c3ccc(C)cc3)nc3ccccc23)c(C#N)c1C	none
Cc1cc(C)c2nc(-c3ccccn3)cc(C(=O)Nc3ccc(S(=O)(=O)Nc4onc(C)c4C)cc3)c2c1	none
CCCCCCSc1cc(C)nc2ncnn12	none
CCOC(=O)c1cnc2ccc(OCC)cc2c1NCc1ccccc1OC	ANO1 block 100
Cc1cc(=O)oc(C)c1C(=O)Nc1ccccc1F	none
Cc1cc(C)c2nc(-c3ccccn3)cc(C(=O)Nc3ccc(S(=O)(=O)Nc4cc(C)on4)cc3)c2c1	ANO1 block 25
Cc1cc(C)cc(OCC(=O)N2N=C(C(F)(F)F)CC2(O)C(C)(C)C)c1 (stereo not given)	ANO1 block 100
Cc1cccc(C(=O)Nc2scc(-c3ccc(Br)cc3)c2C(=O)O)c1	none
CCC(Sc1nc2cc(OC)c(OC)cc2c(=O)n1CCc1ccc(S(N)(=O)=O)cc1)C(=O)NCCOC (stereo not given)	ANO1 activ -4.71
COc1ccc2c(c1)CCc1c(C(=O)N3CC4(C)CC3CC(C)(C)C4)noc1-2 (stereo not given)	none

Screens deposited in PubChem by Johns Hopkins Ion Channel Center.
